# Assay outcomes as filed in PubChem BioAssay.
# This is a sample that favours compounds with a hit; in the whole collection about 2.6% have one here.
# Cruzain inh Det = qHTS Assay for Promiscuous and Specific Inhibitors of Cruzain (with detergent) | purified cruzain, Z-FR-AMC fluorescence, 0.01% Triton | Potency, µM, hits mostly inhibitors | 200,000 tested, 0.43% active | AID 1478, 2009; also: nearly all actives have a fitted effect of over 40% in size
# Target sequence (P25779 123-467 limits assumed): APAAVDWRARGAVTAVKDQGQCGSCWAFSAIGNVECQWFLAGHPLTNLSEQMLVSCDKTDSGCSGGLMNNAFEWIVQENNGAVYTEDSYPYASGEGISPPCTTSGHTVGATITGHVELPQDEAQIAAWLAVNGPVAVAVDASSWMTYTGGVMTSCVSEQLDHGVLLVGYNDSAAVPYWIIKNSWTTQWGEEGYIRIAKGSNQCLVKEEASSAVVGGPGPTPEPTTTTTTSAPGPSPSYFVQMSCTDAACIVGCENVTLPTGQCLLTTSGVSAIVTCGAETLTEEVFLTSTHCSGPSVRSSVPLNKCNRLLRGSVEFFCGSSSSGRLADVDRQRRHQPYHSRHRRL
#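 Z-FR-AMC hydrolysis (2 uM substrate) by cruzain (1.5 nM) monitored kinetically at ex 360/em 450 nm after 15 min room-temperature compound exposure; 0.01% Triton X-100, pH 5.5, 5 mM DTT.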
# Cruzain inh noDet = qHTS Assay for Promiscuous and Specific Inhibitors of Cruzain (without detergent); Cruzipain (Trypanosoma cruzi), P25779; purified cruzain, Z-FR-AMC fluorescence, no detergent; Potency, µM, hits mostly inhibitors; 200,000 tested, 2.3% active; also: nearly all actives have a fitted effect of over 40% in size
#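 Detergent-free condition (0.00005% Triton X-100) in acetate buffer pH 5.5 with DTT. 1.5 nM enzyme and compound were pre-mixed 15 min, then 2 uM Z-FR-AMC substrate added; reaction progress from fluorescence change between first and third reads (60 s).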
# A number is an active result; n = inactive; u = inconclusive; ! = not confirmed by another sample. Calls follow the shape of the dose curve; as a rule, active = well fitted curve in the direction sought with a large enough effect; inconclusive = small, poorly fitted or top-dose-only effect, or another doubt; inactive = no such curve, though single readings can be large; an effect the other way counts as inactive or inconclusive.
SMILES,Cruzain inh Det,Cruzain inh noDet
O=C(O)CCC(=O)Nc1cccc(C(=O)Nc2cccc(Cl)c2)c1,n,n
Cc1cccc(OCCn2c(CCCO)nc3ccccc32)c1,n,n
CCN(CC)c1ccc(/C=c2/sc3nnc(-c4ccccc4C)n3c2=O)cc1,n,u
CC(C)=CCSc1nnc([C@@H](N)Cc2c[nH]c3ccccc23)o1,n,n
O=C(CCSc1ccccc1)Nc1nc2c(s1)COc1ccccc1-2,n,32µM
CC[C@H](C(=O)c1cccs1)C(O)(C(F)(F)F)C(F)(F)F,n,n
c1ccc2oc(C3=NNC(=NC4CC4)SC3)cc2c1,n,16µM
COc1cccc(Cn2c(=O)cnc3cnc(Oc4cccc(Cl)c4)nc32)c1,n,u
Cc1cc(Cl)ccc1NC(=O)CN1C(=O)COc2ccc(S(=O)(=O)Nc3ccccc3)cc21,n,n
Cc1cccc(C)c1OCC(=O)N/N=C/c1cccn1C,n,n
O=C(Nc1ncccc1O)c1cccc(S(=O)(=O)N2CCc3ccccc32)c1,n,n
COc1cc(/C=N/Nc2snc(SC)c2C#N)ccc1O,n,n
CC1=CC(=O)C=C(C)C1=NOC(=O)/C=C\c1ccccc1,n,n
CCCCCn1c(N)c(C(=O)NCc2cccs2)c2nc3ccccc3nc21,n,n
CCCCC[CH2][Hg][S]C1=C2N=CNC2NC(N)=N1 (configuration not stated),n,n
CCc1ccc(CNc2ccc(O)cc2)cc1,n,32µM
COc1ccc(OC)c(NC(=O)CC(=O)Nc2ccc3nc4n(c(=O)c3c2)CCCCC4)c1,n,u
Cc1[nH]c2ccccc2c1/C=C/c1nc2ccccc2c(=O)n1-c1ccc([N+](=O)[O-])cc1,n,25µM
COc1ccc2c(Sc3ccc(C)cc3)c(C(=O)NCc3ccc(F)cc3)[nH]c2c1,n,n
CCOc1ccc(CN2C(=O)c3ccccc3Sc3ccc(C(=O)NC4CCC(C)CC4)cc32)cc1 (configuration not stated),n,5.01µM
COc1ccc(CCNC(=O)CCCn2c(=O)c3ccccc3n(CC(=O)Nc3ccc(C)cc3Cl)c2=O)cc1OC,n,u
CC(=O)c1ccc(NC(=O)C(=O)c2cn(CC(=O)N3CCCCC3)c3ccccc23)cc1,n,10µM
CCN(CC)c1ccc2cc(-c3nc(-c4ccc(Cl)cc4Cl)cs3)c(=O)oc2c1,n,n
O=C1C=CC(=O)c2c(O)cccc21,n,7.9µM
Cc1ccccc1CNC(=O)c1sc2ncnc(N(C)C3CCCCC3)c2c1C,n,n
SMILES,Cruzain inh Det,Cruzain inh noDet
COc1ccc(-c2c(C#N)c(SCC(=O)Nc3ccc(C)cc3)nc(C)c2C(=O)Nc2ccccc2)cc1,n,n
CCN(CC)S(=O)(=O)c1cccc(C(=O)Nc2cc3oc4ccccc4c3cc2OC)c1,n,u
O=C(c1cnccn1)N1CCC2(CCCN(c3cccc(-c4ccccc4)c3)C2)CC1,n,u
CC(C)c1ccccc1NC(=O)C(Cc1c[nH]c2ccccc12)NC(=O)OC(C)(C)C (configuration not stated),n,n
CC(CCc1ccccc1)NC(=O)c1ccccc1 (configuration not stated),n,n
CC1=C(O)C(=O)C=C2C1=CC=C1[C@]2(C)CC[C@@]2(C)C3C[C@](C)(C(=O)O)CC[C@@]3(C)CC[C@@]12C (some centres not stated),n,n
CCCN1C(=O)C2(c3ccccc31)c1c(oc3ccccc3c1=O)C(=O)N2CCCOC(C)C (configuration not stated),n,n
COc1ccc(-n2c(C)cc(-c3csc(N)n3)c2C)cc1,n,20µM
Cc1ccc(NC(=O)c2nn(C34CC5CC(CC(C5)C3)C4)cc2[N+](=O)[O-])cc1,n,u
O=C(Cn1c(O)c(/C=C2\C=Nc3ccccc32)sc1=O)Nc1ccc2c(c1)OCO2,n,5µM
CCc1ccc(S(=O)(=O)c2cnc(SCC(=O)Nc3ccc(OC)cc3OC)[nH]c2=O)cc1,n,n
N#Cc1c(-c2ccco2)nc(SCC(=O)Nc2cccc(Cl)c2)[nH]c1=O,n,n
CCCn1c(C)cc(-c2csc(N)n2)c1C,n,u
COc1ccc(/C=N/N(C(C)=O)c2nc(-c3ccc(C)cc3)cs2)cc1,n,n
CC(=O)Nc1ccc(C2=NN(Cc3nnc(-c4ccccc4)o3)C(=O)SC2)cc1,n,u
COc1ccc(-n2c(C)c([N+](=O)[O-])c3ccc(O)c(CN(C)C)c32)cc1,n,25.1µM
O=C(CSc1nc2ccccc2s1)N1c2ccccc2Sc2ccc(C(F)(F)F)cc21,n,10µM
COc1cccc(NC(=O)CSc2nc(=O)n(Cc3ccco3)c3c2CCC3)c1,n,n
CCOc1ccc(C(C)C)cc1S(=O)(=O)Nc1cccc(-c2ccc(N3CCOCC3)nn2)c1,n,n
COCCN1CN=C(Nc2nc(C)c3ccc(C)cc3n2)NC1,n,n
Cc1cc(C)cc(NC(=O)CCc2nnc3n(C)c(=O)c4sccc4n23)c1,n,n
NCCCCCCN,n,n
CN(C)CS/C(N)=N/[C@H](O)C(Cl)(Cl)Cl,n,n
CCCCOc1ccc(-c2nnn(CC(=O)c3c[nH]c4ccccc34)n2)cc1,n,7.9µM
COc1ccc(CCNC(=O)C(C)n2nc(C)c3sc4ccccc4c3c2=O)cc1OC (configuration not stated),n,32µM
SMILES,Cruzain inh Det,Cruzain inh noDet
Cc1cc(NS(=O)(=O)c2ccc(NC(=O)Cc3cccs3)cc2)no1,n,n
Cc1ccc2nc(C3CCCN(C(=O)NCc4ccccc4)C3)[nH]c2c1 (configuration not stated),u,6.3µM
CNC1CCC(c2ccc(Cl)c(Cl)c2)c2ccccc21 (configuration not stated),n,n
Cc1ccc(CSC(N)=Nc2ccccc2)cc1C,n,n
CSCCC(NC(=O)c1ccc([N+](=O)[O-])cc1Cl)C(=O)OCC(=O)C12CC3CC(CC(C3)C1)C2 (configuration not stated),28µM,25µM
Cc1ccc(S(=O)(=O)N(C)c2ccc(OCC(=O)Nc3nc4c(ccc5ccccc54)s3)cc2)cc1,n,3.98µM
CCOc1ccccc1NC(=O)c1ccc(F)c(S(=O)(=O)NCc2ccc3c(c2)OCO3)c1,n,n
C/C(=N\NC(=O)c1cccc(S(=O)(=O)Nc2ccccc2Cl)c1)c1ccc(-n2ccnc2)cc1,n,20µM
CCc1ccccc1NC(=O)Cn1c(=O)n(Cc2ccc3c(c2)OCO3)c(=O)c2ccc(C(=O)NC3CCCCC3)cc21,n,n
COc1ccc(C(=O)N/N=C/c2sc3ccccc3c2O)cc1,n,n
COc1cccc(-c2csc(N3CCN(C(=S)Nc4ccc(Cl)cc4)CC3)n2)c1,n,25µM
Cc1ccc(NC(=O)Cn2nnc(C(=O)NCc3cccs3)c2N)cc1Cl,n,25µM
CCOc1ccc(NC(=O)CSc2nc3c(c(=O)[nH]2)CCCC3)cc1,n,n
CCN(CC)c1ccc(S(=O)(=O)Nc2cc(Cl)ccc2Cl)cc1NC(=S)NC(=O)C1CCCC1,n,32µM
Cc1cccc(C)c1OCc1nc2c3cnn(-c4cccc(F)c4)c3ncn2n1,n,n
Cc1ccc2nc(C3CCN(C(=O)NCc4ccccc4)CC3)[nH]c2c1,n,n
